Assay results: PubChem BioAssay (NCATS)
Where “and” joins values, the source holds several entries; their conditions need not be identical. Equal entries are not always repeated. Records with an inconclusive call do not appear. A structure can be active in one record and inactive in another. A number with no mark means an inactive call. Calls of active or inactive are those of the source. Calls follow the shape of the dose curve; as a rule, active = well fitted inhibition curve with a large enough effect; inconclusive = small, poorly fitted or top-dose-only effect; inactive = flat fitted curve, though single readings scatter.

System: HEK293
Assay: Cytotoxic Profiling of Annotated Libraries Using Quantitative High-Throughput Screening (AID 1296008); also: nearly all actives have a fitted effect of over 60% in size
Conditions: Five cell lines viability, CellTiter-Glo ATP luminescence, 48-72 h; max response: active compounds read low
Source text: Cell-based phenotypic screening is a commonly used approach to discover biological pathways, novel drug targets, chemical probes and high-quality hit-to-lead molecules. Many hits identified from high-throughput screening campaign are ruled out through a series of follow-up potency, selectivity/specificity, and cytotoxicity assays. Prioritization of molecules with little or no cytotoxicity for a more in-depth downstream evaluation influence the future direction of projects, so cytotoxicity profiling of the screening libraries at early stage is essential for increasing the likelihood of candidate success. […] For the annotated library, we also examined the primary targets and mechanistic pathways regularly associated with cell death. To our knowledge, this is the first study to use high-throughput screening to profile large libraries for cytotoxicity assessment in both normal and cancer cell lines. In summary, the results generated here constitutes a valuable resource for the scientific community and provides insight on identifying cytotoxic compounds with particular mechanisms of action, and prioritizing compounds with suitable cytotoxicity profile for further evaluation.
A pintool (Kalypsys) was used to transfer 23 nL of compound solution to the 1536-well assay plates. After 48 or 72 hr incubation at 37 degree Celsius, 5% CO2 and 95% humidity, 2.5 uL of CellTiter-Glo (Promega) was dispensed into each well using a dispenser (Aspect Automation, St. Paul, MN) with solenoid valves (Lee Valves, Westbrook CT). Plates were left at room temperature for 10 min before imaging the ATP-coupled luminescence using a ViewLux microplate imager (PerkinElmer, Waltham, MA).
% is scaled to controls: 0 for no effect and ±100 for the full control effect; potency is read from the fitted curve at half-maximal effect.

SMILES | Potency | outcome | max response
O=C(C=Cc1cccc(S(=O)(=O)Nc2ccccc2)c1)NO | 19.1 µM (active) | – | –
Cc1ccc(NC(=O)C2(c3ccc4c(c3)OC(F)(F)O4)CC2)nc1-c1cccc(C(=O)O)c1 | 0.0372 µM (active) | inactive | –
C=CC(=O)Nc1cccc(Oc2nc(Nc3ccc(N4CCN(C)CC4)cc3OC)ncc2Cl)c1 | – | – | -27.8%
CCn1cc(-c2ccnc3[nH]c(-c4cccc(CN(C)C)c4)cc23)c(-c2ccc(NC(=O)N(C)C)cc2)n1 | 11.8 µM (active) | – | –
C1Cc2[nH]nc(-c3nn[nH]n3)c2C1 | – | inactive | 2.99%
O=C(O)C1(Cc2cccc(Nc3nccs3)n2)CCC(Oc2cccc(Cl)c2F)CC1 (stereo not given) | 2.64 µM (active) and 1.3 µM (active) | – | –
COc1cc(OC2CCN(C)CC2)ccc1Nc1ncc2c(n1)n(C1CCCC1)c(=O)n2C | 3.72 µM (active) | – | –
CN1CC[C@@H](c2c(O)cc(O)c3c(=O)cc(-c4ccccc4Cl)oc23)[C@@H](O)C1 | 0.148 µM (active) | – | –
Nc1ncnc2c1c(-c1cccc(OCc3ccccc3)c1)cn2C1CC(CN2CCCC2)C1 (stereo not given) | 13.2 µM (active) and 5.17 µM (active) | – | –
COCCn1c2c([n+](Cc3cnccn3)c1C)C(=O)c1ccccc1C2=O | 0.0166 µM (active) | – | –
CCOc1cc2ncc(C#N)c(Nc3ccc(F)c(Cl)c3)c2cc1NC(=O)C=CCN(C)C | 1.87 µM (active) | – | –
O=C(Nc1cn[nH]c1-c1nc2ccc(CN3CCOCC3)cc2[nH]1)NC1CC1 | 10.5 µM (active) and 3.66 µM (active) | – | –
CN(C)CC(C)(C)CNc1nn2c(-c3ccccc3)nnc2cc1C1CCC1 | 4.18 µM (active) | inactive | –
CC1(O)CC(c2nc(-c3ccc4ccc(-c5ccccc5)nc4c3)c3c(N)nccn23)C1 (stereo not given) | 4.69 µM (active) | – | –
COc1cccc2c(NCc3ccccc3)nc(-n3c(N)nc4ccccc43)nc12 | 7.43 µM (active) and 11.6 µM (active) | – | –
NCC(=O)Nc1ccc(-n2nc(C(F)(F)F)cc2-c2ccc3c(ccc4ccccc43)c2)cc1 | 166 nM (active) and 1.46 µM (active) | – | –
CC(=O)OCC(=O)[C@@]1(O)[C@H](C)C[C@H]2[C@@H]3C=C(C)C4=Cc5c(cnn5-c5ccccc5)C[C@]4(C)[C@@H]3[C@@H](O)C[C@@]21C | 13.2 µM (active) | – | –
CC(C)C[C@H](NC(=O)CNC(=O)c1cc(Cl)ccc1Cl)B(O)O | 1.18 µM (active) | – | –

SMILES | Potency | outcome | max response
NC(=O)c1cccc2cn(-c3ccc([C@@H]4CCCNC4)cc3)nc12 | 6.51 µM (active) | – | –
C#Cc1cccc(Nc2ncnc3cc(OC)c(OCCCCCCC(=O)NO)cc23)c1 | 1.05 µM (active) and 4.61 µM (active) | – | –
CC(=O)SC[C@@H](C)C(=O)N1CCC[C@H]1C(=O)N[C@@H](Cc1ccccc1)C(=O)O | – | inactive | –
CN(C)CCCN=c1c2ccccc2n(C)c2[nH]c(=O)n(C)c(=O)c12 | 5.26 µM (active) | – | –
CC(C)c1cnn2c(NCc3ccccc3)cc(N[C@@H](CO)[C@H](O)CO)nc12 | 332 nM (active) and 1.03 µM (active) | – | –
CC(NCc1ccc2c(c1)nc(NC(=O)c1ccc(-c3cn[nH]c3)s1)n2CC(C)(C)O)C(C)(C)C (stereo not given) | 0.132 µM (active) | – | –
Cc1nc2ccc(CN(C)c3ccc(C(=O)N[C@@H](CCC(=O)O)C(=O)O)s3)cc2c(=O)[nH]1 | 0.0473 µM (active) | – | –
O=C(O)[C@H](Cc1c[nH]c2ccccc12)N1C(=O)c2ccccc2C1=O | – | inactive | –
CC(C)c1nn(-c2c(Cl)cccc2Cl)c2nc(Cc3ccc(OCCO)cc3)[nH]c(=O)c12 | 59 nM (active) and 36.6 nM (active) | – | –
CNC(=O)c1nn(C)c2c1C(C)(C)Cc1cnc(Nc3ccc(N4CCN(C)CC4)cc3)nc1-2 | 1.16 µM (active) | – | –
CC(=O)OCCN1C(=O)c2c(C)nc3ccc(S(=O)(=O)N4CCOCC4)cc3c2C1=O | – | – | -2.2%
Clc1cccc(-c2nnnn2Cc2cccnc2)c1Cl | 26.4 µM (active) | – | -0.348%
Nc1nc(-c2nn(Cc3ccccc3F)c3ncccc23)nc(N)c1N1CCOCC1 | – | – | -2.05%
CC1(C)O[C@@H]2C[C@@H]3[C@H]4C[C@@H](F)C5=CC(=O)C=C[C@]5(C)[C@@]4(F)[C@@H](O)C[C@]3(C)[C@]2(C(=O)CO)O1 | – | – | -3.12%
CN1CCN(Cc2ccc(NC(=O)Nc3ccc(Oc4cc(NC(=O)C5CC5)ncn4)cc3)cc2C(F)(F)F)CC1 | 0.184 µM (active) | – | –
COC(=O)[C@]12CCC(C)(C)C[C@@H]1[C@@H]1C(=O)C=C3[C@@]4(C)C=C(C#N)C(=O)C(C)(C)[C@@H]4CC[C@@]3(C)[C@]1(C)CC2 | 2.96 µM (active) | – | –
C[C@@H](Oc1cc(-n2cnc3ccc(CN4CCN(C)CC4)cc32)sc1C(N)=O)c1ccccc1C(F)(F)F | 0.0332 µM (active) | – | –
CNC(=O)c1ccc(N2C(=S)N(c3cnc(C#N)c(C(F)(F)F)c3)C(=O)C23CCC3)cc1F | – | inactive | –
